# Laboratory results: publication PMC7862700, “An all-to-all approach to the identification of sequence-specific readers for epigenetic DNA modifications on cytosine”
# How the values were obtained:
# Experiment in all cases: DAPPL (digital affinity profiling via proximity ligation, sequencing); 10 mM Tris-HCl pH 7.5, 50 mM NaCl, 1 mM DTT, 4% glycerol, room temperature, 30 min; GST-TFs on glutathione beads, 16-mer random dsDNA library, 0.1% formaldehyde crosslink after washing; high values mean tight binding
# FLI1 = biological target: T1, FLI1 (Homo sapiens, UniProt Q01543 1-452); conditions: protein: recombinant; tags: N-terminal GST; dsDNA, one strand shown
# T1 sequence: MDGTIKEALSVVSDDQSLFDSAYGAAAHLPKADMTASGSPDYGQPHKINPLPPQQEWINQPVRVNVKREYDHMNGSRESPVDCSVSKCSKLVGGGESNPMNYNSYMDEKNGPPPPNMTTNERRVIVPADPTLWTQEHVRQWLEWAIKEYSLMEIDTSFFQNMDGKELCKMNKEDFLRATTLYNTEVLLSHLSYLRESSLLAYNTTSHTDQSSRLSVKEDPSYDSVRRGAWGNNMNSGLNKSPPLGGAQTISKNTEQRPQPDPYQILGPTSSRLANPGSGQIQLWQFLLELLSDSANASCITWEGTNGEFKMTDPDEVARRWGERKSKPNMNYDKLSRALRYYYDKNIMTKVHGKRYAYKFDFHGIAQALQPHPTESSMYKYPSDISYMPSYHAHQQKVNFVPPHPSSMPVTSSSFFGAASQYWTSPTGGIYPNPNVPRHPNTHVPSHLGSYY
# In short: (§1)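 Human transcription factors were made in yeast as GST fusions, captured on glutathione beads and barcoded with DNA. With a tag-only sample included, the pool was incubated with 200 nmole of a random double-stranded 16-mer DNA library in Tris/NaCl/DTT/glycerol buffer at room temperature for 30 min, then crosslinked with 0.1% formaldehyde after washing, ligated by proximity, amplified and sequenced. For binding signal, each hexamer's read frequency for a factor is divided by its frequency for the tag-only sample.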
# ELK1 = biological target: T2, ELK1 (Homo sapiens, UniProt P19419 1-428); conditions: protein: recombinant; tags: N-terminal GST; dsDNA, one strand shown
# T2 sequence: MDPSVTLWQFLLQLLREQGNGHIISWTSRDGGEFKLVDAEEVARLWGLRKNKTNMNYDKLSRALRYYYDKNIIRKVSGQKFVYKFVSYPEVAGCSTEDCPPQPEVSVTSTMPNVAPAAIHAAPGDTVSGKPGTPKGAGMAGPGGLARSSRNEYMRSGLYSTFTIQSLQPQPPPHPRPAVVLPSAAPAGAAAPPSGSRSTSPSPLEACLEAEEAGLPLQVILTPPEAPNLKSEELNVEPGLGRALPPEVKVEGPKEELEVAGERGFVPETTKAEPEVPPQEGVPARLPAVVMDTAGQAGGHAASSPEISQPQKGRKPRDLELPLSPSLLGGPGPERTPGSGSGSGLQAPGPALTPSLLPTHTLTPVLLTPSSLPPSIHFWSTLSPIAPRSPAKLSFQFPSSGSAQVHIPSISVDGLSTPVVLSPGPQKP
# In short: as §1
# GABPA = biological target: T3, GABPA (Homo sapiens, UniProt Q06546 1-454); conditions: protein: recombinant; tags: N-terminal GST; dsDNA, one strand shown
# T3 sequence: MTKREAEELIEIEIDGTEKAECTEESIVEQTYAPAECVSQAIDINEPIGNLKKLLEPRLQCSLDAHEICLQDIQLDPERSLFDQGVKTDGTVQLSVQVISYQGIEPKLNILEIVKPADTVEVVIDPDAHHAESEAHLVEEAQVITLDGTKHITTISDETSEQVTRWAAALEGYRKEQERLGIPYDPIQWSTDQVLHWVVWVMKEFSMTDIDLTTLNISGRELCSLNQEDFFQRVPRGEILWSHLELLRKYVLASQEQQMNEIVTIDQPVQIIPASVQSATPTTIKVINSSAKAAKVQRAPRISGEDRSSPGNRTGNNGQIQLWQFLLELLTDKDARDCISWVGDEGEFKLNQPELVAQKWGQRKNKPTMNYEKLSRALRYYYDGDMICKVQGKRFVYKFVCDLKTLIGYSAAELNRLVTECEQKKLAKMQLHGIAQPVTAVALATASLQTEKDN
# In short: as §1
# ERG = biological target: T4, ERG (Homo sapiens, UniProt P11308 1-479); conditions: protein: recombinant; tags: N-terminal GST; dsDNA, one strand shown
# T4 sequence: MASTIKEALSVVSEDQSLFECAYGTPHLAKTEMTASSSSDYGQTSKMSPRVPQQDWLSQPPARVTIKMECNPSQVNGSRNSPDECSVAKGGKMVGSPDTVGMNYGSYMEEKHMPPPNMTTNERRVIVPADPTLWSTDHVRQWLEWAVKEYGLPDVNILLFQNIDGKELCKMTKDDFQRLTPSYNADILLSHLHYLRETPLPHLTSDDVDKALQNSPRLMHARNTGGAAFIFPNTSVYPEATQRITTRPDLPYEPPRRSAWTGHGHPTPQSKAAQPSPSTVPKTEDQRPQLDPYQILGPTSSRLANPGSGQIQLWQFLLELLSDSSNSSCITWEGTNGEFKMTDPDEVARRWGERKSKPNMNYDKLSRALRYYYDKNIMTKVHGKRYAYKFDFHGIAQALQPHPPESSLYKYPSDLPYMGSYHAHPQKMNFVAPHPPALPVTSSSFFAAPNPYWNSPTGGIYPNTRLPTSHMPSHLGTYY
# In short: as §1
# ELF1 = ELF1 (Homo sapiens, UniProt P32519 1-619); conditions: protein: recombinant; tags: N-terminal GST; dsDNA, one strand shown
# Sequence of ELF1 (P32519 whole entry): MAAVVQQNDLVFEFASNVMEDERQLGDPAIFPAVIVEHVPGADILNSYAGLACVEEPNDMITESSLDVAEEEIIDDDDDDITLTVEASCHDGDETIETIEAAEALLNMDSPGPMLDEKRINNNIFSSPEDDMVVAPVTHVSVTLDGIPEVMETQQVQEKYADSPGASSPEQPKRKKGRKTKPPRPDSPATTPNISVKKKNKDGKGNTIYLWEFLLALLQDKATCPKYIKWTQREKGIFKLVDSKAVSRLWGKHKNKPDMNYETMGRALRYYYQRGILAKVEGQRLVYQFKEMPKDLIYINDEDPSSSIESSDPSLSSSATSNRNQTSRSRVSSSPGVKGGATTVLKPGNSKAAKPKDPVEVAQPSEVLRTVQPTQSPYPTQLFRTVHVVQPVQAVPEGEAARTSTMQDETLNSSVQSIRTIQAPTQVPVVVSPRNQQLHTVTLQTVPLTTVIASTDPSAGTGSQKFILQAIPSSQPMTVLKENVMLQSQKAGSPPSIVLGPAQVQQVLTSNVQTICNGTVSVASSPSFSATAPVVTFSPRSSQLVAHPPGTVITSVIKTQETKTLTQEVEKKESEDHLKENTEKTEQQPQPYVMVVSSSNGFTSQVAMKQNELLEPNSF
# In short: as §1
# EHF = biological target: T5, EHF (Homo sapiens, UniProt Q9NZC4 1-300); conditions: protein: recombinant; tags: N-terminal GST; dsDNA, one strand shown
# T5 sequence: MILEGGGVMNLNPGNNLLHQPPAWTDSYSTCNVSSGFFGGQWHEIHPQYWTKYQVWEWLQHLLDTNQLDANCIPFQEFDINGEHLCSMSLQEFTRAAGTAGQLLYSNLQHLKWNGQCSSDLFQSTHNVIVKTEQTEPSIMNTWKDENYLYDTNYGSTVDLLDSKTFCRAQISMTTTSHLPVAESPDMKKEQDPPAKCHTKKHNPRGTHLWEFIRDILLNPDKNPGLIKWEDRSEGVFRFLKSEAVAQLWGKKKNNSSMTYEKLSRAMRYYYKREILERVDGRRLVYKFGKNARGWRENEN
# In short: as §1
# SPI1 = SPI1 (Homo sapiens, UniProt P17947 1-270); conditions: protein: recombinant; tags: N-terminal GST; dsDNA, one strand shown
# In short: as §1
# SPIB = SPIB (Homo sapiens, UniProt Q01892 1-262); conditions: protein: recombinant; tags: N-terminal GST; dsDNA, one strand shown
# Sequence of SPIB (Q01892 whole entry): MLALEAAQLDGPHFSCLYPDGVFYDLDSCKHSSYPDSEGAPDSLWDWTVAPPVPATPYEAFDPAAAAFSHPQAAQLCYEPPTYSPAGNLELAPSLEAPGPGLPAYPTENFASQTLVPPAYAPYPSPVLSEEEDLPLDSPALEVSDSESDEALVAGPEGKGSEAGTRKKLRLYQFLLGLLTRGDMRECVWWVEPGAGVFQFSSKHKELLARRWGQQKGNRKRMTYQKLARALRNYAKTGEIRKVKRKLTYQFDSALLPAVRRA
# In short: as §1
# ELK3 = biological target: T6, ELK3 (Homo sapiens, UniProt P41970 1-407); conditions: protein: recombinant; tags: N-terminal GST; dsDNA, one strand shown
# T6 sequence: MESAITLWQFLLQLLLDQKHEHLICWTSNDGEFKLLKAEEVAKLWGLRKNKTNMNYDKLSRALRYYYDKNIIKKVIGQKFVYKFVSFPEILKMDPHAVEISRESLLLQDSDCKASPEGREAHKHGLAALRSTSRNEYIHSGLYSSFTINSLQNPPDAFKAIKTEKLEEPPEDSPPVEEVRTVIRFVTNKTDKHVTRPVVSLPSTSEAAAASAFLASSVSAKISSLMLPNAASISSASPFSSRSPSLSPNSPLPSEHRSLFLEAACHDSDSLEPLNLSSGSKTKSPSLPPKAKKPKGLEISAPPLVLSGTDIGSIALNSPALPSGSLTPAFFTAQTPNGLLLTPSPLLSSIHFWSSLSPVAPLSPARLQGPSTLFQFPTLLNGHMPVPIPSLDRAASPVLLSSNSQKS
# In short: as §1
# FEV = biological target: T7, FEV (Homo sapiens, UniProt Q99581 1-238); conditions: protein: recombinant; tags: N-terminal GST; dsDNA, one strand shown
# T7 sequence: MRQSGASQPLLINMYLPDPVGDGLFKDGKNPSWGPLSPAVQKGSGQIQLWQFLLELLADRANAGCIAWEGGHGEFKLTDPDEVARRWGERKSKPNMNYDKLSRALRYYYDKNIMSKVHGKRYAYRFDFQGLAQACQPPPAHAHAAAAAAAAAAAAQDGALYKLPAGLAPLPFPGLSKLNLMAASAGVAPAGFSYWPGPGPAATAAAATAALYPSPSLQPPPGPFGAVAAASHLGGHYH
# In short: as §1
# ETV5 = ETV5 (Homo sapiens, UniProt P41161 1-510); conditions: protein: recombinant; tags: N-terminal GST; dsDNA, one strand shown
# Sequence of ETV5 (P41161 whole entry): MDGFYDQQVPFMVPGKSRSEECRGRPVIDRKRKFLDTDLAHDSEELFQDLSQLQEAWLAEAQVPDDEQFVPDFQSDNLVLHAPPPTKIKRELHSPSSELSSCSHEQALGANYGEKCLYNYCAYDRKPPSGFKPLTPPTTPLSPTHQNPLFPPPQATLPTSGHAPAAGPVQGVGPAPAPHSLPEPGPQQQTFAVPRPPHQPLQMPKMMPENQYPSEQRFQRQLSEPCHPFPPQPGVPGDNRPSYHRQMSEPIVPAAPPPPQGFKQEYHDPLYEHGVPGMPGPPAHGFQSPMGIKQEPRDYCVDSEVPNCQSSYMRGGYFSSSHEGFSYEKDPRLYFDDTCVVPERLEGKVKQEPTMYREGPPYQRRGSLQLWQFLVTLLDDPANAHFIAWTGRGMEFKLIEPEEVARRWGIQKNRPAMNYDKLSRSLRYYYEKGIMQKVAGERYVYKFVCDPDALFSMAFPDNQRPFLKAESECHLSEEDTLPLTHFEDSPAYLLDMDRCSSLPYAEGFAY
# In short: as §1
# HSF1 = HSF1 (Homo sapiens, UniProt Q00613 1-529); conditions: protein: recombinant; tags: N-terminal GST; chain copies: 3; dsDNA, one strand shown
# Sequence of HSF1 (Q00613 whole entry): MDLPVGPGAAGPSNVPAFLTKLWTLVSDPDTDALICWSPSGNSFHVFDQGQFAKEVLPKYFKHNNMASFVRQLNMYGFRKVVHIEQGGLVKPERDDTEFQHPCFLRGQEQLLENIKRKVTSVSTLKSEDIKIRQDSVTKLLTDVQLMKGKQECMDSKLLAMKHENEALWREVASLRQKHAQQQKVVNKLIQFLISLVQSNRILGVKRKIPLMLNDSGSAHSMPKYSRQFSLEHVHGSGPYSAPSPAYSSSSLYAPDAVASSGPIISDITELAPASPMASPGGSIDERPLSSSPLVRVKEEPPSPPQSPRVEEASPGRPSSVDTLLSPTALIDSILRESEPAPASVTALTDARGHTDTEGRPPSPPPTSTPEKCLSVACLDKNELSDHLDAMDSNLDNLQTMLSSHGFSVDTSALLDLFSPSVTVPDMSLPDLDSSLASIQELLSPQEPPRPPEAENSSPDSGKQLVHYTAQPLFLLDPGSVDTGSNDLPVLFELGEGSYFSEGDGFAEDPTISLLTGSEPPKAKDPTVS
# In short: as §1
# SPIC = biological target: T8, SPIC (Homo sapiens, UniProt Q8N5J4 1-248); conditions: protein: recombinant; tags: N-terminal GST; dsDNA, one strand shown
# T8 sequence: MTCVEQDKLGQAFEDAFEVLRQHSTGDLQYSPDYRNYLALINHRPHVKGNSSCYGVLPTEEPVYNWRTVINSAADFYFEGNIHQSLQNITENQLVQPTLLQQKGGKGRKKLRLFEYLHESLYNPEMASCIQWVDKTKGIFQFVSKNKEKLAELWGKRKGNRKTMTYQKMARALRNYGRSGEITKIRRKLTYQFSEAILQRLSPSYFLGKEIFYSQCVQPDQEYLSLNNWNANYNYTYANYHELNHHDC
# In short: as §1
# ELF4 = ELF4 (Homo sapiens, UniProt Q99607 1-663); conditions: protein: recombinant; tags: N-terminal GST; dsDNA, one strand shown
# Sequence of ELF4 (Q99607 whole entry): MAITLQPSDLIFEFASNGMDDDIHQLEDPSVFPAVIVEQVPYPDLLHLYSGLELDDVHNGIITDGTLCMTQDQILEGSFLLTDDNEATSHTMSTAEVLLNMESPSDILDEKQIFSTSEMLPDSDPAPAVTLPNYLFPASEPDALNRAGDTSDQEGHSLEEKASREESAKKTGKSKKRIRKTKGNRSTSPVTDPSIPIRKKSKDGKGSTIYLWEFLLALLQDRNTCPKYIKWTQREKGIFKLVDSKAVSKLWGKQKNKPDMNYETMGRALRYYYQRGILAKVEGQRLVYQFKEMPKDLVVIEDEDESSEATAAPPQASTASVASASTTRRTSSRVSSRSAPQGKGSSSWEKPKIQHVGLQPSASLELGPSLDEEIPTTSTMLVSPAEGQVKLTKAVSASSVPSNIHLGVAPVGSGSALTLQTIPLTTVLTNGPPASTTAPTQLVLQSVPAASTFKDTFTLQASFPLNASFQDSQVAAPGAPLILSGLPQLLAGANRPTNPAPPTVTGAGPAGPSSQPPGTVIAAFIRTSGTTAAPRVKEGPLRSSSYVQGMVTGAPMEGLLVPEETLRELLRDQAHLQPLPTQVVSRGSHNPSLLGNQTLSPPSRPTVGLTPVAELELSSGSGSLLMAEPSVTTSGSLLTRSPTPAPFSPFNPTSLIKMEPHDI
# In short: as §1
# ELK4 = biological target: T9, ELK4 (Homo sapiens, UniProt P28324-2 1-405); conditions: protein: recombinant; tags: N-terminal GST; dsDNA, one strand shown
# T9 sequence: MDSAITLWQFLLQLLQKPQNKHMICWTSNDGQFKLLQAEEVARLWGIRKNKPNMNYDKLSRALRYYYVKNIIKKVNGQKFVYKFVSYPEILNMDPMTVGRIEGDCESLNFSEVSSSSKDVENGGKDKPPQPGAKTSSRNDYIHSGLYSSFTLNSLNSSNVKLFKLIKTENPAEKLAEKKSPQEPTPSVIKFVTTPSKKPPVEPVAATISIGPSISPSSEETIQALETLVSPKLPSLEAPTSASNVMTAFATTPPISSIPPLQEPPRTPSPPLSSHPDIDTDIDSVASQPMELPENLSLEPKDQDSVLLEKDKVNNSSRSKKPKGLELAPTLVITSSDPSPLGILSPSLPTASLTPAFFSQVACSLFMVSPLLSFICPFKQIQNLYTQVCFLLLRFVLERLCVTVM
# In short: as §1
# ETV2 = biological target: T10, ETV2 (Homo sapiens, UniProt O00321 1-342); conditions: protein: recombinant; tags: N-terminal GST; dsDNA, one strand shown
# T10 sequence: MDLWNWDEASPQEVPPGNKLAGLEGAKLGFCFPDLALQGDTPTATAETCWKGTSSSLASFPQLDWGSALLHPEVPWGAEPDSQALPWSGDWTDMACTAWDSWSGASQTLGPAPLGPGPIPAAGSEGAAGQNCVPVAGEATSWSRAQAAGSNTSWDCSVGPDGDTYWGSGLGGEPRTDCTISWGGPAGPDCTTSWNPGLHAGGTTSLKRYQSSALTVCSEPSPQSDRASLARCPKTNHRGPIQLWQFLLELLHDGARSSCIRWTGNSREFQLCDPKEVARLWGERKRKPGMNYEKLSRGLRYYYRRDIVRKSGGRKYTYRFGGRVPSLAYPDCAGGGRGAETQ
# In short: as §1
# ELF3 = biological target: T11, ELF3 (Homo sapiens, UniProt P78545 1-371); conditions: protein: recombinant; tags: N-terminal GST; dsDNA, one strand shown
# T11 sequence: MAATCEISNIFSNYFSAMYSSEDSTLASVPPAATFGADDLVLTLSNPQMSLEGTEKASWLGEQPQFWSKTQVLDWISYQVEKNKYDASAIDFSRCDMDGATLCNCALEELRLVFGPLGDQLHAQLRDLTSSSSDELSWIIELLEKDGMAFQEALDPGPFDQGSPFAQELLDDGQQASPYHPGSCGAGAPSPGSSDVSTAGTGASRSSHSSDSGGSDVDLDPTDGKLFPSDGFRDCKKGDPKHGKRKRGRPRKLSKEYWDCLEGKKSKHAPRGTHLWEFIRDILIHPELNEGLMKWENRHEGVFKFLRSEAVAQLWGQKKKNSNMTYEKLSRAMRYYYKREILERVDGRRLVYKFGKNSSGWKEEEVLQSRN
# In short: as §1
# CRX = CRX (Homo sapiens, UniProt O43186 1-299); conditions: protein: recombinant; tags: N-terminal GST; dsDNA, one strand shown
# Sequence of CRX (O43186 whole entry): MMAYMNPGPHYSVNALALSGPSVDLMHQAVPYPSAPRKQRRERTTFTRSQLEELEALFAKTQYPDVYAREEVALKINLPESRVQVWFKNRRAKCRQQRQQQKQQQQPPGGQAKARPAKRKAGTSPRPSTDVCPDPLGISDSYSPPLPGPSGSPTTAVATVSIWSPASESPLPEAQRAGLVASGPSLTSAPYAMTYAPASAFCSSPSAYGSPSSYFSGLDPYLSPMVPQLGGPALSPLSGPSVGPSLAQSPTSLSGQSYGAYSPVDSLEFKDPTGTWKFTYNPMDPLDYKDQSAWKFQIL
# In short: as §1
# ETV1 = ETV1 (Homo sapiens, UniProt P50549 1-477); conditions: protein: recombinant; tags: N-terminal GST; dsDNA, one strand shown
# Sequence of ETV1 (P50549 whole entry): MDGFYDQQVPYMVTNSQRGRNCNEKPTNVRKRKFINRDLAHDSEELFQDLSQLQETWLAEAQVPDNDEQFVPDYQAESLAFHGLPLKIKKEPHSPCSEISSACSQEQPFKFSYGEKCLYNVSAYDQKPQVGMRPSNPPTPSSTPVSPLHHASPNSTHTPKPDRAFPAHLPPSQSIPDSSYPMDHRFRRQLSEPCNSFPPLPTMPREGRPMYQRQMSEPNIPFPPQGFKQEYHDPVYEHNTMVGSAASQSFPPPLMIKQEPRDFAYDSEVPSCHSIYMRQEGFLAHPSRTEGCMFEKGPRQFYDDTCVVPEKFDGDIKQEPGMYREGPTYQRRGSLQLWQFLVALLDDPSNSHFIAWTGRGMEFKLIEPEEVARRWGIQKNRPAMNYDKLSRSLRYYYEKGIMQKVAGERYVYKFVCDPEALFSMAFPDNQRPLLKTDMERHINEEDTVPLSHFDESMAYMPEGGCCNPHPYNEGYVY
# In short: as §1
sequence,measurement,setting,value
CGTTAA,binding signal,FLI1,"1.12 fold enrichment (6-mer frequency, TF over GST control)"
same,binding signal,ELK1,"1.17 fold enrichment (6-mer frequency, TF over GST control)"
same,binding signal,GABPA,"1.11 fold enrichment (6-mer frequency, TF over GST control)"
same,binding signal,ERG,"1.17 fold enrichment (6-mer frequency, TF over GST control)"
same,binding signal,ELF1,"1.14 fold enrichment (6-mer frequency, TF over GST control)"
same,binding signal,EHF,"1.1 fold enrichment (6-mer frequency, TF over GST control)"
same,binding signal,SPI1,"1.1 fold enrichment (6-mer frequency, TF over GST control)"
same,binding signal,SPIB,"1.13 fold enrichment (6-mer frequency, TF over GST control)"
same,binding signal,ELK3,"1.21 fold enrichment (6-mer frequency, TF over GST control)"
same,binding signal,FEV,"1.18 fold enrichment (6-mer frequency, TF over GST control)"
same,binding signal,ETV5,"1.21 fold enrichment (6-mer frequency, TF over GST control)"
same,binding signal,HSF1,"1.31 fold enrichment (6-mer frequency, TF over GST control)"
same,binding signal,SPIC,"1.34 fold enrichment (6-mer frequency, TF over GST control)"
same,binding signal,ELF4,"1.12 fold enrichment (6-mer frequency, TF over GST control)"
same,binding signal,ELK4,"1.07 fold enrichment (6-mer frequency, TF over GST control)"
same,binding signal,ETV2,"1.36 fold enrichment (6-mer frequency, TF over GST control)"
same,binding signal,ELF3,"1.27 fold enrichment (6-mer frequency, TF over GST control)"
same,binding signal,CRX,"1.7 fold enrichment (6-mer frequency, TF over GST control)"
same,binding signal,ETV1,"1.09 fold enrichment (6-mer frequency, TF over GST control)"
